# The supplement of paper PMC10338343
# ± gives the standard deviation. In all, about 6,200 sequences were measured (“pre-steady-state target cleavage rate”: median about 0.29, highest 2% from about 2 on). This is one part of a sample in which the highest values are shown more often than they occur.
# System: MIWI (PIWIL1) piRISC loaded with piRNA #1 (30 nt)
# Experiment: pre-steady-state target cleavage rate (min^-1); MIWI and MILI are mouse PIWI proteins and EfPiwi is from a freshwater sponge; tags in brackets are library labels; higher = faster piRNA-guided slicing of the target
# Details: guide: piRNA #1 5'p-UGAGGUAGUAGGUUGUAUAGUAUCCAGAGG; auxiliary factor: 500 nM mouse GTSF1
# Procedure: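 Cleave-'n-Seq: a library of target RNAs (target site embedded in constant flanks, ACAGCATTCCGCGTTAGTGATATCCG... 5' flank; DNA-blocked outside the site) at 0.1 nM was incubated with 1 nM active mouse MILI or MIWI piRISC (synthetic 5'-monophosphorylated piRNA guide) with or without 500 nM mouse GTSF1 at 33 °C for 1 min to 16 h. Uncleaved targets were sequenced and normalised to non-target controls, and the pooled three trials were fitted to a burst-and-steady-state model to give the pre-steady-state cleavage rate (min^-1; k3 is constrained to at most 1e-4). Sequence is the target site only; target names encode pairing extent (gX:gY) and contiguous / 1-mismatch / 2-mismatch / bulge geometry. Fits with R² ≤ 0 are excluded.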
row,Sequence,pre-steady-state target cleavage rate
1,GGUCUGCAUACUAUACAACCUACUACCACA,0.7 ± 0.07
2,GGACUUGAUACUAUACAACCUACUACCUCA,1.73 ± 0.12
3,GGUCUGGAUACUAUAUAACCUACUACCUCA,1.86 ± 0.1
4,GCUCUGGAUACUAUAUAACCUACUACCUCA,1.79 ± 0.1
5,GGAGUGGAUACUAUACUACCUACUACCUGA,0.329 ± 0.052
6,GCUCUGGAUACUAAUACAACCUACUACCUCA,1.49 ± 0.09
7,CCUCUGGAUACUAAACAACCUACAACCUCA,1.48 ± 0.12
8,GGACUGGAUAACUAUACAACCUACUACCUCA,1.11 ± 0.087
9,GGUCUGGAAUACUAUACAACCUACUACCUCA,1.83 ± 0.11
10,GGACUGGAUACUAUACCACCUACUACCUCA,1.17 ± 0.082
11,GGAGAGGAUACGUAUACAACCUACUACCUCA,0.484 ± 0.047
12,GGAGACCAUACUAUACAACCUACCUACCUCA,1.06 ± 0.066
13,GGAGAGGGUACUAUACAACCUACUACCUCA,1.17 ± 0.051
14,CCUCUGGAUACUAUACAAACUACUACCUCA,1.27 ± 0.047
15,GCUCUUGGAUACUAUACAACCUACUACCUCA,2.1 ± 0.1
16,CCUGUGGUUACUAUACAACCUACUACCUCA,1.17 ± 0.058
17,GCUCUGCAUACAAUACAACCUACUACCUCA,1.82 ± 0.13
18,GCUCUGGAUACUAUACAACCUACUAACCUCA,1.71 ± 0.11
19,GGUCUGGAUACUAUACAACUUACUACCUCA,0.481 ± 0.028
20,CCUCUGCAUACAAUACAACCUACUACCUCA,2.02 ± 0.12
21,CCUGACGAUACUAUACAACCUACUACCUCA,2.06 ± 0.12
22,CCUCUGAGAUACUAUACAACCUACUACCUCA,0.572 ± 0.056
23,CCUCAGGAUUCUAUACAACCUACUACCUCA,2.24 ± 0.13
24,GGUCUGGAUACAUACAACCUACUACCUCA,1.44 ± 0.11

row,Sequence,pre-steady-state target cleavage rate
1,GGAGACCUAUGUAUACAAUCUACUACCUCA,0.0144 ± 0.0036
2,GGACUAGAUACUAUACAACCUACUACCUCA,1.77 ± 0.1
3,CCUCUGGAUACUAUCAACCUACUACCUCA,1.82 ± 0.12
4,CCUCUGAUACUAUACAACCUACUACCUCA,2.11 ± 0.12
5,GCUCUGGUUACUAUUCAACCUACUACCUCA,1.88 ± 0.12
6,GGACUGGAUACUAUCCAACCUACUACCUCA,1.76 ± 0.11
7,GGUCUGGAUACUAUACAACCUACUACUCUCA,1.2 ± 0.1
8,CGUCUGGAUACUAUACAACCUACUACCUGA,0.517 ± 0.044
9,CCUCUGGCUACUAUACAACCUACUACCUCA,2.25 ± 0.11
10,GGAGACCUAUCUAUACAACCUUCUACCACA,0.136 ± 0.015
11,GGAGACCAUUCUAUACAACCUACAACCUCA,0.667 ± 0.075
12,GGAGUGGAUUCUAAACAACCUACUACCUCA,0.994 ± 0.069
13,GGAGACCUUACUAUUCAACCUAGUACCUCA,0.395 ± 0.04
14,GCUCUGGAUACUAUACUACCUACAACCUCA,0.938 ± 0.086
15,GGUGACGAUACUAUACAACCUACUACCUCA,1.82 ± 0.098
16,GCUCUGAAUACUAUACAACCUACUACCUCA,1.89 ± 0.12
17,GCUCUGGAUACUAUACAAGCUACUAGCUCA,0.745 ± 0.073
18,GCUCUGGAUACUACACAACCUACUACCUCA,1.89 ± 0.095
19,GGAGUGGAUACUGAUACAACCUACUACCUCA,1.3 ± 0.098
20,GCACUGGAUACUAUACAACCAACUACCUCA,0.167 ± 0.017
21,CCUCUGGAUACUAUAUAACCUACUACCUCA,2.07 ± 0.12
22,GCUCAGGAUUCUAUACAACCUACUACCUCA,1.87 ± 0.092
23,CCUCUGGUUUCUAUACAACCUACUACCUCA,2.25 ± 0.15
24,GGUCUGGAUACUAUACAACCUACUACCUCCA,2.06 ± 0.12

row,Sequence,pre-steady-state target cleavage rate
1,GGAGAGUGAUACUAUACAACCUACUACCUCA,2.1 ± 0.15
2,CCUCUGGAUACUAUACAACCUACUCCUCA,0.105 ± 0.022
3,GGAGACCUUAGUAUACUACCUACUACCUCA,0.0222 ± 0.0051
4,CCACUGGAUUCUAUACAACCUACUACCUCA,2.08 ± 0.12
5,CCUCUGGAUACUAUACAACCUACUACCUA,1.52 ± 0.096
6,GGUCUGGAAACUAUUCAACCUACUACCUCA,1.58 ± 0.096
7,GGUUUGGAUACUAUACAACCUACUACCUCA,1.81 ± 0.084
8,GGACUCGAUACUAUACAACCUACUACCACA,0.579 ± 0.063
9,GGACUGGUUACUAUACAACCUACUACCUCA,1.65 ± 0.13
10,GGACUGGAUUCUAUACAACCUACUAGCUCA,0.118 ± 0.022
11,GGAGACCUAUCUAUACUACCUACAACCUCA,0.0031 ± 0.0021
12,GCACUGGUUACUAUACAACCUACUACCUCA,1.84 ± 0.11
13,GCUCUGGAUACUAUACAACCUACUACCUCCA,2.15 ± 0.14
14,GCUCUCCAUACUAUACAACCUACUACCUCA,2.13 ± 0.13
15,GGACUGGAUACUAUACUACCUACAACCUCA,0.39 ± 0.057
16,GCUCUGCAUACUAUACAACCUACAACCUCA,1.37 ± 0.12
17,CCCCUGGAUACUAUACAACCUACUACCUCA,2.45 ± 0.15
18,CCUCUGGAUACUAUACAACCUACUACACUCA,0.874 ± 0.073
19,CCUCUGGAAUACUAUACAACCUACUACCUCA,2.19 ± 0.13
20,GGUCUGGAUAGUAUACAUCCUACUACCUCA,0.741 ± 0.083
21,GCUCUGGAUAGAUUACAACCUACUACCUCA,0.735 ± 0.048
22,GGAGAGGAAACUAUACAUCCUACUACCUCA,1.19 ± 0.074
23,CCUGUGCAUACUAUACAACCUACUACCUCA,2.3 ± 0.15
24,CCUCUAGAUACUAUACAACCUACUACCUCA,2.2 ± 0.13
